Experimental data taken from PubChem BioAssay AID624151 (Broad Institute, 2012).
Hit rate of the full screen: of about 28,000 compounds, about 410 (1.5%) were called active. Cut-off read from the data, not from the text of the source: active = activation above about 52%; inconclusive = no clear call, values can overlap the other calls; inactive = below that. For the sample, actives were picked, then their nearest neighbours and some compounds at random.

experiment: mutant p53 pathway re-activators, primary screen, cell-based, SW480, luciferase, single point, HTS (AID 624151); details: SW480 PUMA-promoter luciferase, p53 mutant reactivation; at 9.98 µM; hits give high values

Row | SMILES | activation
1 | Cc1csc2nc(SCC(=O)Nc3ccc([N+](=O)[O-])cc3)[nH]c(=O)c12 | 15.6% (inactive)
2 | C[C@@H]1CN([C@H](C)CO)S(=O)(=O)c2ccc(C#CC3CC3)cc2O[C@H]1CN(C)C(=O)C1CCCCC1 | -13.7% (inactive)
3 | CN(C)c1ccc(NC(=O)CSc2nc3c(c(C(F)(F)F)c2C#N)CCCCCC3)cc1 | -6.67% (inactive)
4 | Cc1ccc(C(C)C)cc1OCC(O)Cn1cnc2ccccc21 (stereo not drawn) | -15.4% (inactive)
5 | COC(=O)c1c(NC(=S)Nc2ccc(OC)cc2[N+](=O)[O-])sc2c1CCC(C)C2 (stereo not drawn) | 4.27% (inactive)
6 | Cc1ccc(NC(=O)COc2ccccc2C)c([N+](=O)[O-])c1 | 109% (active)
7 | Cc1cc2nc(-c3ccc(NC(=O)COc4ccccc4[N+](=O)[O-])cc3)oc2cc1C | 68.1% (active)
8 | Cc1cccc(NC(=O)CSc2nc3c(cc2C#N)CCCCC3)c1 | 90.8% (active)
9 | C[C@@H]1CN([C@@H](C)CO)S(=O)(=O)c2ccc(C#CCC3CCCC3)cc2O[C@H]1CN(C)Cc1ccc(C(=O)O)cc1 | -0.35% (inactive)
10 | COC(=O)Cc1c(C)nc2nc(COc3ccccc3)[nH]n2c1=O | 10.4% (inactive)
11 | Cc1ccc2c(c1)CCCN2S(=O)(=O)c1cc(OCC(N)=O)c(C)cc1Cl | -21.2% (inactive)
12 | CCc1ccccc1NC(=O)Cn1cnc2scc(-c3ccc(OC)cc3)c2c1=O | -10.3% (inactive)
13 | COC(=O)COc1cccc(NC(=O)c2cc(OC)c(OC)c(OC)c2)c1 | 9.43% (inactive)
14 | CCc1ccccc1NC(=O)CSc1nnc(N)s1 | 10.1% (inactive)
15 | Cc1cc(C)n2nc(SCC(=O)Nc3ccccc3[N+](=O)[O-])nc2n1 | -13.8% (inactive)
16 | COc1ccccc1-n1c(N)cc(=O)nc1SCC(=O)Nc1ccc(Br)cc1 | 3.88% (inactive)
17 | CCCC#Cc1cnc2c(c1)C(=O)N([C@H](C)CO)C[C@H](C)[C@@H](CN(C)C(=O)c1cccnc1)O2 | 2.84% (inactive)
18 | C[C@H](CO)N1C[C@H](C)[C@H](CN(C)C(=O)c2cnccn2)Oc2cc(C3=CCCC3)ccc2S1(=O)=O | 3.46% (inactive)
19 | COc1ccc(C(=O)CSc2nnc(-c3cccc(C)c3)n2-c2ccccc2)cc1 | -17.1% (inactive)
20 | CCOc1ccc(NC(=O)Cn2c(=O)n(-c3ccc(Cl)cc3)c(=O)c3c4c(sc32)CCC4)cc1 | -5.81% (inactive)
21 | CN(C)CCNc1oc(COc2ccc(F)cc2)nc1C#N | -4.45% (inactive)

Row | SMILES | activation
22 | CCCC#Cc1cnc2c(c1)C(=O)N([C@H](C)CO)C[C@H](C)[C@H](CN(C)S(=O)(=O)c1cn(C)cn1)O2 | 5.56% (inactive)
23 | O=C(C[C@H]1C[C@@H]2c3cc(NC(=O)c4ccc5c(c4)OCO5)ccc3O[C@@H]2[C@@H](CO)O1)NCCN1CCCCC1 | 13.6% (inactive)
24 | CNC[C@H]1Oc2ncc(-c3ccccc3C)cc2C(=O)N([C@@H](C)CO)C[C@@H]1C | 6.16% (inactive)
25 | C[C@H]1CN([C@@H](C)CO)C(=O)c2cc(C3=CCCC3)cnc2O[C@H]1CN(C)Cc1ccccc1C(=O)O | 16.5% (inactive)
26 | Cc1ccnc(NCc2ccc(N(C)C)cc2)c1 | 45.6% (inactive)
27 | CCCN(C)C[C@@H]1Oc2cc(-c3cccc(C#N)c3)ccc2S(=O)(=O)N([C@@H](C)CO)C[C@@H]1C | 2.45% (inactive)
28 | COc1cc(NC(=O)COc2ccc(Cl)cc2C)c(OC)cc1Cl | 105% (active)
29 | CC(Sc1ncn(-c2ccccc2)n1)C(=O)Nc1ccc(Cl)cc1 (stereo not drawn) | 7.31% (inactive)
30 | Cc1cc(=O)[nH]c(SCCCOc2ccccc2-c2ccccc2)n1 | -15.4% (inactive)
31 | O=C(CC(C(=O)O)N1CCNCC1)Nc1cccc(Cl)c1 (stereo not drawn) | 13.8% (inactive)
32 | COc1c(O)cc2oc(-c3ccc(O)c(O)c3)cc(=O)c2c1O | 89.5% (active)
33 | O=C(NCc1ccccn1)c1ccccc1C(=O)c1ccccc1 | -9.74% (inactive)
34 | COC(=O)c1cc(OC)c(OC)cc1NC(=O)c1cc(-c2ccc(C)o2)nc2ccccc12 | 21.7% (inactive)
35 | COc1ccccc1NC(=O)CSc1ncc(-c2ccccc2)nn1 | 36.5% (inactive)
36 | CC(C)Cc1nc(SCC(=O)Nc2ccc3ccccc3c2)n[nH]1 | 9.32% (inactive)
37 | N#Cc1cc2c(nc1SCC(=O)Nc1ccccc1C(F)(F)F)CCCCC2 | 25.5% (inactive)
38 | O=C(C[C@H]1C[C@H]2c3cc(NC(=O)Nc4ccccc4F)ccc3O[C@H]2[C@H](CO)O1)NCc1ccccn1 | 3.57% (inactive)
39 | O=C1c2ccccc2C(=O)N1CCCc1nc2ccccc2c(=O)n1-c1nc2ccccc2s1 | 102% (active)
40 | COC(=O)c1cc(OC)c(OC)cc1NC(=O)COc1ccc(Cl)cc1 | -22.9% (inactive)
41 | COc1ccccc1CCNC(=O)c1cnccn1 | 18.5% (inactive)
42 | COc1ccc(NC(=O)Cn2cnc3sc(C)c(C)c3c2=O)cc1 | 4.48% (inactive)

Row | SMILES | activation
43 | Cc1ccc2oc(C(=O)Nc3nnc(SCc4ccccc4)s3)c(C)c2c1 | 17.4% (inactive)
44 | CC(=O)CCc1c(C)[nH]c2ccc(C)cc2c1=O | 14.2% (inactive)
45 | COc1ccc(Cl)cc1NC(=O)CSc1nnc(-c2ccc(Cl)c(Cl)c2)n1C | 1.7% (inactive)
46 | O=C(NCc1ccccn1)C(=O)Nc1cccc(Cl)c1Cl | 63.9% (active)
47 | Cc1cc(C)c(C)c(Oc2coc3cc(OCC(=O)Nc4ccccc4Cl)ccc3c2=O)c1 | -8.1% (inactive)
48 | Cc1ccc(C(=O)O)cc1S(=O)(=O)NCCCO | -7.19% (inactive)
49 | CC(C)CC#Cc1cnc2c(c1)C(=O)N([C@@H](C)CO)C[C@H](C)[C@@H](CN(C)Cc1ccccc1C(=O)O)O2 | -10.9% (inactive)
50 | O=C(COc1ccc([N+](=O)[O-])cc1)Nc1ccc2oc(-c3cccc(F)c3)nc2c1 | 43.6% (inactive)
51 | COc1ccccc1NC(=O)N(C)C[C@@H]1Oc2ncc(Br)cc2C(=O)N([C@@H](C)CO)C[C@@H]1C | 3.31% (inactive)
52 | COC(=O)c1cc(OC)c(OC)cc1NC(=O)COc1ccccc1Cl | 10.4% (inactive)
53 | COc1ccc(OC)c(S(=O)(=O)N(C)CC(=O)Nc2cccc(Cl)c2C)c1 | -5.43% (inactive)
54 | Cc1ccccc1-c1ccc2c(c1)O[C@@H](CN(C)C(=O)Nc1ccc(F)cc1)[C@H](C)CN([C@@H](C)CO)S2(=O)=O | -36.4% (inactive)
55 | CN(CC(=O)Nc1ccccc1C#N)S(=O)(=O)c1ccc2ccccc2c1 | 0.461% (inactive)
56 | COc1cccc(C#Cc2cnc3c(c2)C(=O)N([C@@H](C)CO)C[C@H](C)[C@@H](CN(C)C(=O)C2CCC2)O3)c1 | 9.52% (inactive)
57 | Cc1ccc(S(=O)(=O)Nc2ccc3c(c2)C(=O)N([C@H](C)CO)C[C@@H](C)[C@H](CN(C)S(=O)(=O)c2ccc(C)cc2)OCCCC[C@@H](C)O3)cc1 | -37.2% (inactive)
58 | COc1ccc(OC)c(NC(=O)CSc2n[nH]c(-c3ccncc3)n2)c1 | -8.93% (inactive)
59 | CC(C(=O)Nc1nccs1)C1SC(=O)NC1=O (stereo not drawn) | 1.73% (inactive)
60 | COc1cccc(C#Cc2cnc3c(c2)C(=O)N([C@@H](C)CO)C[C@H](C)[C@H](CN(C)CC2CC2)O3)c1 | 4.89% (inactive)
61 | CS(=O)(=O)N(CC(=O)Nc1cc(C(F)(F)F)ccc1Cl)c1ccccc1Br | -13.9% (inactive)
62 | COCC#Cc1cnc2c(c1)C(=O)N([C@H](C)CO)C[C@H](C)[C@H](CN(C)C(=O)CCN1CCCCC1)O2 | 6.72% (inactive)
63 | O=C(CSc1nnc(-c2ccncc2)n1-c1ccccc1)Nc1ccc(Cl)c(Cl)c1 | 16.3% (inactive)
